C diff growth: blocks growth of Clostridium difficile; Clostridium difficile clinical isolate growth, OD600, 24 h; stronger effect = lower value; growth activity, negative = inhibition, % at 16 µg/mL (by protocol); 86,000 tested, 0.25% active; AID 1259249;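 active means mean growth activity at or below -80% and every replicate also at or below -80%; inconclusive means mean at or below -80% but some replicate above -80%; inactive means mean growth activity above -80%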;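 further: 0% = DMSO wells and -100% = levofloxacin 16 µg/mL wells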
T cruzi growth-1: blocks T. cruzi growth in NIH3T3 culture | T. cruzi beta-gal in NIH3T3, GalScreen luminescence, 90 h | inhibition, % at 8.34 µM | 77,000 tested, 5.9% active;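 active means mean inhibition above about 93%, with at least 55% of replicates each passing it, limit read from the data, passing the limit was not always enough; inconclusive means only one of those two conditions holds; inactive means neither condition holds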
Pf Dd2 growth: P. falciparum Dd2 growth inhibition; AID 1159554; activity change, % at 10 µM; 94,000 tested, 2.3% active; SYBR Green, 72 h; stronger effect = lower value; in the data active means activity change below about -80%; inconclusive means no clear call, values can overlap the other calls
T cruzi growth-2: inhibitors of T. cruzi proliferation | 5,600 tested, 72% active | shares compounds with T cruzi growth-1 | inhibition, % at 8.35 µM | T. cruzi beta-gal in NIH3T3, GalScreen luminescence, 90 h;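 active means mean replicate inhibition above about 95% and at least 55% of replicates individually reaching it, limit read from the data; inconclusive means only one of the two criteria is met; inactive means neither criterion is met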
T cruzi growth-3: inhibitors of T. cruzi proliferation; T. cruzi beta-gal in NIH3T3, GalScreen luminescence, 90 h; AID 651740; shares compounds with T cruzi growth-1; 5,600 tested, 21% active; inhibition, % at 2.09 µM;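 active means mean inhibition above about 95%, with at least 55% of replicates also reaching it, limit read from the data; inconclusive means meets just one of the two conditions; inactive means meets neither condition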;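 further: plate controls were neutral control median for no effect and positive control median for full effect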
NIH3T3 tox: cytotoxicity in mouse NIH/3T3 fibroblasts | shares compounds with T cruzi growth-1 | NIH/3T3 viability, CellTiter-Glo ATP luminescence, 90 h | cytotoxicity (signal decrease), % at 8.35 µM | 5,600 tested, 14% active | AID 651742;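 active means mean signal decrease across replicates above about 35% based on untreated-well scatter, with enough replicates individually passing, limit read from the data; inconclusive means no rule stated though some were filed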;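 further: 0% = median of neutral control wells and 100% = median of positive control wells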
3T3 cytotox 2: kills mouse NIH/3T3 fibroblasts. inhibition, % at 24.9 µM. NIH/3T3 viability, CellTiter-Glo ATP luminescence, 90 h. 5,600 tested, 56% active. shares compounds with T cruzi growth-1;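 active means mean loss of cell viability signal at or above a set limit, and enough replicates individually reaching it; inconclusive means meets only the mean limit or only the replicate share; inactive means meets neither condition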;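 further: 0% = median of neutral control wells and 100% = median of positive control wells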
* hit, by the source's call. Compounds with a hit are over-represented: about 6.8% of the library has one in this group of screens.

What do the screens show for `COc1ccccc1NC(=O)N1C[C@@H]2N[C@H](C1)C2c1ccc(-c2cccc(C#N)c2)cc1` (stereo partly specified)?
C diff growth: 3; Pf Dd2 growth: -15

What do the screens show for `C[C@@H]1CN([C@@H](C)CO)C(=O)Cc2cc(NC(=O)c3ccncc3)ccc2O[C@H]1CN(C)S(=O)(=O)c1ccc(F)cc1`?
C diff growth: -3; T cruzi growth-1: -5; Pf Dd2 growth: 2

What do the screens show for `O=C(C[C@@H]1C[C@H]2c3cc(NC(=O)Nc4ccc(C(F)(F)F)cc4)ccc3O[C@H]2[C@H](CO)O1)NCc1cc(F)ccc1F`?
C diff growth: 31; T cruzi growth-1: 73; Pf Dd2 growth: -76

How did COCC(=O)N1CCCCN2[C@H](CO)[C@@H](c3ccc(C#Cc4ccc(OC)cc4)cc3)[C@@H]2C1 do in these assays?
C diff growth: 5; T cruzi growth-1: 108*; Pf Dd2 growth: -14; T cruzi growth-2: inconclusive; T cruzi growth-3: 6; NIH3T3 tox: 17; 3T3 cytotox 2: 86*

Results for O=C(C[C@H]1CC[C@H]2[C@@H](COC[C@H](O)CN2Cc2ccc3c(c2)OCO3)O1)Nc1ccc(-c2ccccc2)cc1 ?
C diff growth: 58; T cruzi growth-1: 104*; Pf Dd2 growth: -7; T cruzi growth-2: 98*; T cruzi growth-3: 52; NIH3T3 tox: 27; 3T3 cytotox 2: 57*

What do the screens show for `CCCNC(=O)C[C@H]1CC[C@@H]2[C@@H](COc3ccc(NC(=O)Nc4ccccc4)cc3C(=O)N2C)O1`?
C diff growth: -1; T cruzi growth-1: 48; Pf Dd2 growth: -11

What do the screens show for `COCC#Cc1ccc2c(c1)O[C@H](CN(C)S(=O)(=O)c1cccc(F)c1)[C@H](C)CN([C@@H](C)CO)S2(=O)=O`?
C diff growth: 6; T cruzi growth-1: 42; Pf Dd2 growth: -69

Results for C[C@@H]1CN([C@H](C)CO)C(=O)c2cc(NC(=O)c3ccccc3)ccc2O[C@@H](C)CCCCO[C@H]1CN(C)C(=O)Nc1ccc(F)cc1 ?
C diff growth: 2; T cruzi growth-1: 70; Pf Dd2 growth: -45

How did CC(C)C#Cc1ccc2c(c1)O[C@@H](CN(C)S(=O)(=O)c1cn(C)cn1)[C@H](C)CN([C@@H](C)CO)S2(=O)=O do in these assays?
C diff growth: 0; Pf Dd2 growth: -24

How did C/C=C/c1ccc([C@H]2[C@@H](CO)N(C(=O)CC)[C@@H]2CNCC2CCCC2)cc1 do in these assays?
C diff growth: 0; Pf Dd2 growth: -71

Results for CC1C=NC(S(=O)(=O)N2CC[C@@H]3[C@@H](CO)N(C)c4ccc(-c5cccc(F)c5)cc4[C@@H]32)=N1 (stereo partly specified) ?
C diff growth: -15; T cruzi growth-1: 103*; Pf Dd2 growth: 7; T cruzi growth-2: 104*; T cruzi growth-3: 86; NIH3T3 tox: 19; 3T3 cytotox 2: -7

How did C[C@@H]1CN([C@H](C)CO)S(=O)(=O)c2ccc(C#CC3CCCC3)cc2O[C@@H]1CN(C)C(=O)c1cccc(F)c1 do in these assays?
T cruzi growth-1: 123*; Pf Dd2 growth: -59; T cruzi growth-2: 95*; T cruzi growth-3: inconclusive; NIH3T3 tox: 11; 3T3 cytotox 2: 103*

What do the screens show for `C[C@H]1CN([C@@H](C)CO)C(=O)Cc2cc(NS(=O)(=O)c3ccc(F)cc3)ccc2O[C@H]1CN(C)Cc1ccccc1`?
C diff growth: -13; T cruzi growth-1: 100*; Pf Dd2 growth: -42; T cruzi growth-2: 99*; T cruzi growth-3: 24; NIH3T3 tox: -8; 3T3 cytotox 2: 28

How did C[C@H]1CN([C@@H](C)CO)S(=O)(=O)c2ccc(-c3ccccc3F)cc2O[C@@H]1CN(C)Cc1cccnc1 do in these assays?
C diff growth: -4; T cruzi growth-1: 105*; Pf Dd2 growth: -56; T cruzi growth-2: 107*; T cruzi growth-3: 104*; NIH3T3 tox: 36*; 3T3 cytotox 2: 100*

How did C[C@@H]1CN([C@@H](C)CO)C(=O)c2cc(NC(=O)NC3CCCCC3)ccc2O[C@@H](C)CCCCO[C@H]1CN(C)Cc1ccncc1 do in these assays?
C diff growth: 0; T cruzi growth-1: 16; Pf Dd2 growth: 27

How did COc1ccccc1NC(=O)N1CCCCN2[C@H](CO)[C@H](c3ccc(-c4ccc(C)cc4)cc3)[C@@H]2C1 do in these assays?
C diff growth: -5; T cruzi growth-1: 87; Pf Dd2 growth: -11

How did CCCC#Cc1ccc2c(c1)O[C@@H](CN(C)Cc1ccccc1)[C@@H](C)CN([C@H](C)CO)S2(=O)=O do in these assays?
C diff growth: 7; Pf Dd2 growth: -19

How did C[C@H](CO)N1C[C@H](C)[C@H](CN(C)C(=O)c2cccc(F)c2)Oc2ncc(/C=C/c3ccccc3)cc2C1=O do in these assays?
C diff growth: -2; T cruzi growth-1: 107*; Pf Dd2 growth: -70; T cruzi growth-2: 107*; T cruzi growth-3: 46; NIH3T3 tox: 27; 3T3 cytotox 2: 67*

What do the screens show for `COc1cccc(S(=O)(=O)N[C@@H]2CC[C@@H](CCN)O[C@H]2CO)c1`?
T cruzi growth-1: 43; Pf Dd2 growth: 34

What do the screens show for `C[C@H](CO)N1C[C@H](C)[C@@H](CN(C)Cc2ccc(C(F)(F)F)cc2)Oc2ccc(NC(=O)CCCN(C)C)cc2CC1=O`?
C diff growth: 5; T cruzi growth-1: 23; Pf Dd2 growth: -41

How did O=C(NCC[C@H]1CC[C@@H](NS(=O)(=O)c2ccccc2F)[C@@H](CO)O1)c1ccc(F)cc1 do in these assays?
T cruzi growth-1: -73; Pf Dd2 growth: -10

Results for CCC(=O)N1CC2(C1)CN(C(=O)Cc1ccccc1)[C@H](CO)c1c2c2ccc(OC)cc2n1C ?
C diff growth: -6; Pf Dd2 growth: -34

How did CO[C@@H]1CN(C)C(=O)c2ccc(NC(C)=O)cc2OC[C@@H](C)N(C(=O)CN(C)C)C[C@@H]1C do in these assays?
C diff growth: -1; T cruzi growth-1: 24; Pf Dd2 growth: 17

Results for C[C@@H]1CN([C@@H](C)CO)C(=O)c2cc(NC(=O)Nc3ccccc3)ccc2O[C@@H](C)CCCCO[C@@H]1CN(C)Cc1ccccc1 ?
Pf Dd2 growth: -54

What do the screens show for `CN(C)CCCNC(=O)C[C@H]1CC[C@@H]2[C@@H](COc3ccc(NC(=O)NC4CCCC4)cc3C(=O)N2C)O1`?
T cruzi growth-1: 23; Pf Dd2 growth: 1

Results for O=C(Nc1ccc(F)cc1)N1C[C@@H]2[C@H](c3ccccc31)[C@@H](CO)N2C(=O)Cc1ccccn1 ?
C diff growth: 10; T cruzi growth-1: -34; Pf Dd2 growth: 6

Results for O=C(C[C@H]1C[C@@H]2c3cc(NC(=O)Nc4ccc(C(F)(F)F)cc4)ccc3O[C@@H]2[C@H](CO)O1)NCc1ccc(Cl)cc1 ?
T cruzi growth-1: inconclusive; Pf Dd2 growth: 2; T cruzi growth-2: 108*; T cruzi growth-3: 49; NIH3T3 tox: 22; 3T3 cytotox 2: -4

Results for CCS(=O)(=O)N1[C@H](C#N)[C@@H](c2ccc(C#Cc3ccccc3F)cc2)[C@H]1CO ?
C diff growth: 1; T cruzi growth-1: 34; Pf Dd2 growth: 3
